Source: PubChem BioAssay (NCATS)
Inconclusive results are not listed. Where a call stands in place of a potency, no number is given. Values without a mark were called inactive. The source made the active and inactive calls. Unless noted, calls follow the shape of the dose curve; as a rule, active = well fitted curve in the direction sought with a large enough effect; inconclusive = small, poorly fitted or top-dose-only effect, or another doubt; inactive = no such curve, though single readings can be large; an effect the other way counts as inactive or inconclusive.

Tests used:
[1] = qHTS for Inhibitors of Plasmodium falciparum (GB4) proliferation (AID 504315); also: nearly all actives have a fitted effect of over 50% in size; also: potency is read from the fitted curve at half-maximal effect
Summary of the method: (§1)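 Erythrocytes infected with P. falciparum line (0.3% parasitemia, 2.5% hematocrit final) incubated with compounds 72 h at 37 °C, 5% CO2; SYBR Green lysis buffer added, fluorescence read next day. Normalized to 0.29 uM artemisinin and DMSO.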

[2] = qHTS for Inhibitors of Plasmodium falciparum (CP250) proliferation (AID 504320); also: potency is read from the fitted curve at half-maximal effect
Summary of the method: as §1

[3] = biological target: Atrial natriuretic peptide receptor 1 (Homo sapiens) (UniProt P16066); experiment: Natriuretic polypeptide receptor (hNpr1) antagonism - Pilot CMLD screen (AID 1347052; calls by dose curve;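 also: HEK293 cells with hNpr1 stimulated by hNppA peptide at 0.1 nM; cGMP level read as GloSensor luciferase luminescence after agonist stimulation; series mostly up to about 9.2 µM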)
[4] = qHTS for Inhibitors of Plasmodium falciparum (7G8) proliferation (AID 504316); also: nearly all actives have a fitted effect of over 65% in size; also: potency is read from the fitted curve at half-maximal effect
Summary of the method: as §1

[5] = qHTS for Inhibitors of Plasmodium falciparum (HB3) proliferation (AID 504318); also: nearly all actives have a fitted effect of over 60% in size; also: potency is read from the fitted curve at half-maximal effect
Summary of the method: as §1

Chain of Atrial natriuretic peptide receptor 1 (Homo sapiens) (P16066 whole entry, looked up): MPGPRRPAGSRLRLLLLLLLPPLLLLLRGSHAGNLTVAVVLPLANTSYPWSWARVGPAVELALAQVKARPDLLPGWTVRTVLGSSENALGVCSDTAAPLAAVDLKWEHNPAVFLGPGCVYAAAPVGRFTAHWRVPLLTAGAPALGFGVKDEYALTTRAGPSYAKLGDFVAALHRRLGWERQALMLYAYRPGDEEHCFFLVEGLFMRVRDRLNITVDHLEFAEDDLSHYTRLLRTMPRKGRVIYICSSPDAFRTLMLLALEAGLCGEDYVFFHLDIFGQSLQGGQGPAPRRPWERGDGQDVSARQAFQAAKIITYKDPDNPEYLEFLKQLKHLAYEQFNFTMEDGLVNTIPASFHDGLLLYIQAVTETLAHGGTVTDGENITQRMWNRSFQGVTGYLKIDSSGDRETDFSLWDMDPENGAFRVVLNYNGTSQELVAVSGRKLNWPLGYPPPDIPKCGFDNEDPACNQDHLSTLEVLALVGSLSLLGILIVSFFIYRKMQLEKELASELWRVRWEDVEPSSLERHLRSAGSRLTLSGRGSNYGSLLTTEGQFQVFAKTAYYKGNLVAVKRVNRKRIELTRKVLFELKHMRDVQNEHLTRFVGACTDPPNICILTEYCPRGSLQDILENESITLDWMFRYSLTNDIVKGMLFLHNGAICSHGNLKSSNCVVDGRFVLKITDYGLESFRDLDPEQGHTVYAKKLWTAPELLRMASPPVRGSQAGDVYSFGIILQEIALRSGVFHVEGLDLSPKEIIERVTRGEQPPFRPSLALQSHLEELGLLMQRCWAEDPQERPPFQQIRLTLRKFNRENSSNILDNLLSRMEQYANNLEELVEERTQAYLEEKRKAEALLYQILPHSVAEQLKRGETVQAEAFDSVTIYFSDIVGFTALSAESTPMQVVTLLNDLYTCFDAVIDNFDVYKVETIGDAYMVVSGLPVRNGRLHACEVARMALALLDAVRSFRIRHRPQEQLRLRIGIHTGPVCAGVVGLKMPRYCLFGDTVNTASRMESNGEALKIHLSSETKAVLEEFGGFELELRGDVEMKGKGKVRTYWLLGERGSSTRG

With `COC(=O)CC=C[C@@H](C)[C@@H](C=NOC[C@H]1O[C@H](c2ccccc2)C=C[C@H]1Oc1ccc(OC)cc1)N[S+](=O)([O-])c1ccc(C)cc1` the Potency [1] was “inactive”, the Potency [2] was “inactive” and the Potency [3] was “inactive”.

For `CCc1cc2c(nc1CC)CCN(CCC(C)=NO[C@@H]1O[C@H](COC(C)=O)[C@@H](OC(C)=O)[C@H](OC(C)=O)[C@@H]1OC(C)=O)C2`, the Potency [1] was “inactive”, the Potency [2] was “inactive” and the Potency [3] was “inactive”.

With `COc1cccc2c1[C@H](C=Cc1ccccc1)[C@@H]([C@H](O)CN=[N+]=[N-])OC2` the Potency [1] was “inactive”, the Potency [2] was “inactive” and the Potency [3] was “inactive”.

With `COC(=O)C1=C(C)N(Cc2ccccc2)C(=NCC2CC2)NC1c1cccc(C(F)(F)F)c1` (stereo not drawn) the Potency [4] was “inactive” and the Potency [3] was “inactive”.

For `CCO[C@H](c1cc(OC)cc([N+](=O)[O-])c1OC)[C@H](C)[C@@H](OC)[C@H](C)C=CCC(=O)OC`, the Potency [4] was “inactive” and the Potency [3] was “inactive”.

With `COc1ccc(O[C@H]2C=C[C@@H](c3ccccc3)O[C@H]2COC(=O)CCC(C)=NOC[C@@H](C)[C@H](OCc2ccccc2)C(C)C)cc1` the Potency [4] was 1900 nM (active) and the Potency [3] was “inactive”.

In the case of `COc1ccc([C@]23Cc4ccccc4[C@H](O2)c2c(cc(C)n(Cc4ccccc4)c2=O)O3)cc1`, the Potency [1] is reported as 2130 nM (active), the Potency [2] is reported as “inactive” and the Potency [3] is reported as “inactive”.

For `COC(=O)C1=C(C(=O)OC)[C@@H]2N(Cc3ccccc3)c3ccccc3[C@@]23C[C@@H](CO)N(C(=O)CC(C)C)C3=N1`, the Potency [4] was 1690 nM (active) and the Potency [3] was “inactive”.

With `C#CCCCON=C1C[C@@H](O)[C@H](O)[C@H]2[C@@H]3C(=O)N(Cc4ccccc4)C(=O)[C@@H]3CC[C@H]12` the Potency [1] was “inactive”, the Potency [2] was “inactive” and the Potency [3] was “inactive”.

For `CC#CCN1c2ccccc2[C@]23CCC(=O)N(Cc4ccco4)C2=NC(C(=O)OC)=C(C(=O)OC)[C@H]13`, the Potency [4] was 1690 nM (active) and the Potency [3] was “inactive”.

In the case of `CCCCCCCc1cc2ccc(F)cc2c2c(C(=O)OC)c(C(=O)OC)c(C(=O)OC)n12`, the Potency [4] is reported as “inactive” and the Potency [3] is reported as “inactive”.

In the case of `CCc1cc2c(nc1CC)CCN(CCC(C)=NOC[C@H]1O[C@H](c3ccccc3)C=C[C@H]1Oc1ccc(OC)cc1)C2`, the Potency [4] is reported as 1690 nM (active) and the Potency [3] is reported as “inactive”.

In the case of `COC(=O)C1=C(C)N(Cc2ccccc2)C(=NCCc2ccc(O)cc2)NC1c1ccc(Br)cc1` (stereo not drawn), the Potency [4] is reported as “inactive”, the Potency [5] is reported as “inactive” and the Potency [3] is reported as “inactive”.

With `CCC(=O)N1C2=C(c3ccccc3[C@@H]1CC(=O)Nc1ccc3ccccc3c1)[C@H]1C(=O)N(c3ccccc3)C(=O)[C@@H]1[C@H](C)C2` the Potency [4] was 1510 nM (active), the Potency [2] was “inactive” and the Potency [3] was “inactive”.

With `Cc1ccc(O[C@@H]2[C@H](O)CO[C@H]2C=CC#Cc2ccc(C(C)(C)C)cc2)cc1` the Potency [4] was “inactive”, the Potency [5] was “inactive” and the Potency [2] was “inactive”. For the same compound, the Potency [3] was “inactive”.

For `COC(=O)C1=C(C)N(Cc2ccccc2)C(=NCCCCO)NC1c1cccc(F)c1` (stereo not drawn), the Potency [4] was “inactive”, the Potency [5] was “inactive” and the Potency [2] was “inactive”. For the same compound, the Potency [3] was “inactive”.

With `CC=COC(=O)N[C@@H](c1cccc(C)c1)[C@]1(C(=O)OCC)CCCC1=O` the Potency [4] was “inactive”, the Potency [5] was “inactive” and the Potency [2] was “inactive”. For the same compound, the Potency [3] was “inactive”.

For `COC(=O)c1c(C(=O)OC)c2c3cc(OC)c(OC)cc3cc([Si](C)(C)C)n2c1C(=O)OC`, the Potency [4] was 1510 nM (active), the Potency [5] was 2130 nM (active) and the Potency [2] was “inactive”. The Potency [3] was “inactive”.

With `COC(=O)c1ccc(CN2C(=O)[C@@]3(CC(C)=CC[C@@H](C)O3)c3ccccc32)cc1` the Potency [4] was “inactive”, the Potency [5] was “inactive” and the Potency [2] was “inactive”. For the same compound, the Potency [3] was “inactive”.

For `CC1=C[C@@H](COc2ccccc2)O[C@@]2(C1)C(=O)N(Cc1ccccc1)c1ccccc12`, the Potency [4] was 757 nM (active), the Potency [5] was “inactive” and the Potency [2] was “inactive”. The Potency [3] was “inactive”.

With `O=C1C2=C(C(=O)c3ccccc31)[C@H]1O[C@](c3ccsc3)(Cc3ccccc31)O2` the Potency [4] was 1900 nM (active), the Potency [5] was 1900 nM (active) and the Potency [3] was “inactive”.

With `C[C@H]1C=CCC(=O)N[C@@H](c2ccccc2)[C@@H](C)C=CCC(=O)N[C@@H]1c1ccccc1` the Potency [4] was 426 nM (active), the Potency [5] was 1510 nM (active) and the Potency [2] was “inactive”. For the same compound, the Potency [3] was “inactive”.

In the case of `CC(C)(C)Nc1oc(-c2ccccc2)nc1C=Cc1ccccc1`, the Potency [4] is reported as 1510 nM (active), the Potency [5] is reported as 1690 nM (active) and the Potency [3] is reported as “inactive”.

With `COc1cc2c(cc1OC)[C@@H]1O[C@](CCCCN3C(=O)c4ccccc4C3=O)(C2)Oc2cc(C)n(Cc3ccccc3)c(=O)c21` the Potency [4] was 1510 nM (active), the Potency [5] was 1690 nM (active) and the Potency [2] was 1690 nM (active). For the same compound, the Potency [3] was “inactive”.

With `CCCNC(=O)OC[C@H]1O[C@H](CCON=C(C)CCN2CCCCc3nc(C)c(C)cc32)C=C[C@H]1Oc1ccc(OC)cc1` the Potency [4] was 1900 nM (active), the Potency [5] was 2820 nM (active) and the Potency [3] was “inactive”.

For `COc1ccccc1C=CC1=CC2(C)CC1(C)C(c1ccccc1OC)CC2=O` (stereo not drawn), the Potency [4] was 1690 nM (active), the Potency [5] was 1690 nM (active) and the Potency [3] was “inactive”.

For `CCN1C(=NCc2ccc(OC)cc2)NC(c2ccccc2)C(C(=O)OC)=C1C` (stereo not drawn), the Potency [4] was “inactive”, the Potency [5] was “inactive” and the Potency [3] was “inactive”.

With `COC(=O)C1=C(C)N(Cc2ccccc2)C(=NCC2CC2)NC1c1ccc(Br)cc1` (stereo not drawn) the Potency [4] was “inactive”, the Potency [5] was “inactive” and the Potency [3] was “inactive”.

With `CC1=CC[C@@H](C)O[C@@]2(C1)C(=O)N(Cc1ccc(Br)cc1)c1ccccc12` the Potency [4] was “inactive”, the Potency [5] was “inactive” and the Potency [2] was “inactive”. For the same compound, the Potency [3] was “inactive”.

In the case of `COc1cccc([C@H]2Oc3ccc(OC)cc3C(=NO[C@@H](C)c3cc(-c4c(C)cc(C)cc4C)no3)[C@H]2O)c1`, the Potency [4] is reported as “inactive”, the Potency [5] is reported as “inactive” and the Potency [2] is reported as “inactive”. The Potency [3] was “inactive”.
